Results reported in PubChem BioAssay (EPA / NIEHS).
Results filed as inconclusive are left out. Some compounds were tested as several samples or in several runs, with calls that do not always agree. Calls of active or inactive are those of the source. Rule for the calls, unless noted: active = hit-call score of the fitted dose curve at least 0.9, where 1 is the maximum; inconclusive = response in the unintended direction; inactive = score below 0.9.

Legend:
[1] = target: Estrogen receptor beta (Homo sapiens) (UniProt Q92731); experiment: OT_ER_ERbERb_1440: Odyssey Thera (OT) 24-hour HEK293T Protein-Complementation Assay for Estrogen Receptor-beta/-beta Homodimer (AID 2283380);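 note: fluorescence gain from ER beta LBD homodimer complementation read by laser scanning cytometry; scored as signal increase over DMSO baseline for both agonists and antagonists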
Estrogen receptor beta (Homo sapiens), sequence (Q92731 whole entry, looked up, the tested form may be a part): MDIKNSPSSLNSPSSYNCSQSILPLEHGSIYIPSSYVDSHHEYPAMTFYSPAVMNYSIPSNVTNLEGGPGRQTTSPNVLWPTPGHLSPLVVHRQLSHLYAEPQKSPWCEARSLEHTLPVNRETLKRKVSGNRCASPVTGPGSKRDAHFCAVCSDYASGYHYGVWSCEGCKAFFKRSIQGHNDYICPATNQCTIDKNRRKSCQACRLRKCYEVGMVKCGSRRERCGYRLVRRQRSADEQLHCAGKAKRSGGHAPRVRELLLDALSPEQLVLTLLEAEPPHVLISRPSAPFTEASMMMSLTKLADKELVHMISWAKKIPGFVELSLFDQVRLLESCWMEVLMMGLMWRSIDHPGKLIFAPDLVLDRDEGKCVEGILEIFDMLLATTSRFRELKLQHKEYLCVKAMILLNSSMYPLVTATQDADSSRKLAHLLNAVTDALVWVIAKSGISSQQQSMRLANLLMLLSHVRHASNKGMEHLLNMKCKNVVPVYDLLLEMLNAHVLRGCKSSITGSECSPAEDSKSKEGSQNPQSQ
Method in brief: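 Fluorescence increase, nuclear for agonists or whole-cell for antagonists, relative to DMSO vehicle, quantified by laser scanning cytometer after fixation and Draq5 staining. Readout from 24 h treatment of HEK293T cells carrying complementation-paired ER beta LBD (aa 310-547).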

[2] = target: Bile acid receptor (Homo sapiens) (UniProt Q96RI1); experiment: OT_FXR_FXRSRC1_0480: Odyssey Thera (OT) 8-hour HEK293T Protein-Complementation Assay for Farnesoid X receptor/SRC-1 Co-activator (AID 2283383)
Bile acid receptor (Homo sapiens), sequence (Q96RI1 whole entry, looked up, the tested form may be a part): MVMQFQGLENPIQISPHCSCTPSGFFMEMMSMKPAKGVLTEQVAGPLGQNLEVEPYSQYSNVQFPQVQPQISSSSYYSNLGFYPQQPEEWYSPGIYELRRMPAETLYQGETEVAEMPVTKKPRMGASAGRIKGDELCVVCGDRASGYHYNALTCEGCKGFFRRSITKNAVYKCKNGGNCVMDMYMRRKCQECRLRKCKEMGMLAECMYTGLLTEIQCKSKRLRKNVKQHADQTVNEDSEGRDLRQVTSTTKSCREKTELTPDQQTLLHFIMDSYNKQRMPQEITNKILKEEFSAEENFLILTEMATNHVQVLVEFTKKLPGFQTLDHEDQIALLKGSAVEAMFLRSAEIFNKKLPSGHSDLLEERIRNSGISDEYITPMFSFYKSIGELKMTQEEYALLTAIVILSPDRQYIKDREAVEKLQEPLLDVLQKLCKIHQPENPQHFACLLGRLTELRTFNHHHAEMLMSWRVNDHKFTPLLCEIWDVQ
Method in brief: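 HEK293T protein-fragment complementation assay: FXR and SRC-1 coactivator are fused to reporter fragments, and their interaction restores a fluorescent reporter. Readout was taken 8 h after dosing, with gain of signal fit relative to DMSO.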

[3] = target: Bile acid receptor (Homo sapiens) (UniProt Q96RI1); experiment: OT_FXR_FXRSRC1_1440: Odyssey Thera (OT) 24-hour HEK293T Protein-Complementation Assay for Farnesoid X receptor/SRC-1 Co-activator (AID 2283384)
Method in brief: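 HEK293T cells, 24 h after chemical dosing. FXR–SRC-1 coactivator interaction read as fluorescence from protein-fragment complementation of a split reporter. Gain of signal fitted against DMSO baseline.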

[4] = target: Retinoic acid receptor RXR-alpha (Homo sapiens) (UniProt P19793); experiment: OT_NURR1_NURR1RXRa_0480: Odyssey Thera (OT) 8-hour HEK293T Protein Complementation Assay for Nurr1/retinoid X receptor (RXR) (AID 2283385)
Retinoic acid receptor RXR-alpha (Homo sapiens), sequence (P19793 whole entry, looked up, the tested form may be a part): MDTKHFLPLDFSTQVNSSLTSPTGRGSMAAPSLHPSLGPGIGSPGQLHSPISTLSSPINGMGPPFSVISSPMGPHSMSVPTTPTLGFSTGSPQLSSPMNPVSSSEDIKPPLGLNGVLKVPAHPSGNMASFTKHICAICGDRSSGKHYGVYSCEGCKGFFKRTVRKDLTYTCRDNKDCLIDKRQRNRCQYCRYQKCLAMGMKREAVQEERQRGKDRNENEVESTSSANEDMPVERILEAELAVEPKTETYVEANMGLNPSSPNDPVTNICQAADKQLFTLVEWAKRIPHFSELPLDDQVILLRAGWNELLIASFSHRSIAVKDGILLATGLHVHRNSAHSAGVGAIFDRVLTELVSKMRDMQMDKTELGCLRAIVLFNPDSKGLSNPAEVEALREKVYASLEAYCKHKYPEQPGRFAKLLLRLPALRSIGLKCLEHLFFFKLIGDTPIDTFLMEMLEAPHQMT
Method in brief: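 HEK293T cells expressing Nurr1 and RXRα fused to reporter fragments (protein-fragment complementation); fluorescence measured 8 h after dosing. Gain of signal fitted relative to DMSO.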

[5] = target: Retinoic acid receptor RXR-alpha (Homo sapiens) (UniProt P19793); experiment: OT_NURR1_NURR1RXRa_1440: Odyssey Thera (OT) 24-hour HEK293T Protein Complementation Assay for Nurr1/retinoid X receptor (RXR) (AID 2283386)
Method in brief: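 HEK293T protein-fragment complementation of Nurr1 and RXRα fused to reporter fragments; compounds 24 h. Fluorescence gain from reconstituted reporter fitted versus DMSO.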

[6] = target: Peroxisome proliferator-activated receptor gamma (Homo sapiens) (UniProt P37231); experiment: OT_PPARg_PPARgSRC1_0480: Odyssey Thera (OT) 8-hour Protein-Complementation Assay for Peroxisome Proliferator-activated Receptor Gamma / SRC-1 Co-activator (AID 2283387)
Peroxisome proliferator-activated receptor gamma (Homo sapiens), sequence (P37231 whole entry, looked up, the tested form may be a part): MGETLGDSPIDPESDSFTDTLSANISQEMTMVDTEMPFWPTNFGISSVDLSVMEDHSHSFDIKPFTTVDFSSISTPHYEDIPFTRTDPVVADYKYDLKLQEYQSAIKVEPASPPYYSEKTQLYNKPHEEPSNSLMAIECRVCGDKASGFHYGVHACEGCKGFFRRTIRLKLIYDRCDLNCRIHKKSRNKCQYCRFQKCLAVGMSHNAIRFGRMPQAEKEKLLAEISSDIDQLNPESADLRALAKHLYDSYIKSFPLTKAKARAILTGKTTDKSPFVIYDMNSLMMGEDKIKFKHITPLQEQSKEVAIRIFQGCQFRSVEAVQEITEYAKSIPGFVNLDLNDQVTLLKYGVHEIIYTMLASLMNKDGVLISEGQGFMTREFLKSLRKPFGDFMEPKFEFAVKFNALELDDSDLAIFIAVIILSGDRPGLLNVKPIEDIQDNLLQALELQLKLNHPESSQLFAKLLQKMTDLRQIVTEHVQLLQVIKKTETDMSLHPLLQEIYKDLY
Method in brief: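 Split-YFP (IFP1/IFP2) PPARg/SRC-1 reporter, HEK293T, 37 °C, 5% CO2; 8 h compound; formaldehyde fix + Draq5; high-content imaging, N/C ratio, ≥350 cells/image, positive direction vs DMSO.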

[7] = target: Peroxisome proliferator-activated receptor gamma (Homo sapiens) (UniProt P37231); experiment: OT_PPARg_PPARgSRC1_1440: Odyssey Thera (OT) 24-hour Protein-Complementation Assay for Peroxisome Proliferator-activated Receptor Gamma/ SRC-1 Co-activator (AID 2283388)
Method in brief: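 HEK293T cells transiently transfected with PPARg and SRC-1 fused via (Gly4Ser)2 linker to split Venus YFP fragments (IFP1/IFP2) were dosed 24 h; fixed, Draq5-stained, imaged at 488/635 nm; nuclear/cytoplasmic fluorescence ratio scored versus DMSO baseline, gain-of-signal.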

[8] = CEETOX_H295R_OHPREG: CeeTox H295R High-throughput Steroidogenesis Assay for OH-Pregnenolone (OHPREG) (AID 2283434; active = hit-call score of the fitted dose curve at least 0.9, where 1 is the maximum; inactive = score below 0.9); conditions: actives raise or lower the signal
Method in brief: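 Hormone levels in spent medium were measured by tandem mass spectrometry following liquid-liquid extraction. Cells (H295R) had been forskolin-stimulated (10 uM, 48 h) before a 48 h chemical exposure at 0.1% DMSO, with activity fitted in both directions against DMSO.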

[9] = CEETOX_H295R_OHPROG: CeeTox H295R High-throughput Steroidogenesis Assay for OH-Progesterone (OHPROG) (AID 2283435; active = hit-call score of the fitted dose curve at least 0.9, where 1 is the maximum; inactive = score below 0.9); conditions: actives raise or lower the signal
Method in brief: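 H295R adrenal cells prestimulated 48 h with 10 uM forskolin, then exposed 48 h to chemical (0.1% DMSO final). 17alpha-hydroxyprogesterone in medium quantified by HPLC-MS/MS; bidirectional fit versus DMSO, with MTT viability measured in the same wells.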

[10] = CEETOX_H295R_ANDR: CeeTox H295R High-throughput Steroidogenesis Assay for Androstenedione (ANDR) (AID 2283436; active = hit-call score of the fitted dose curve at least 0.9, where 1 is the maximum; inactive = score below 0.9); conditions: actives raise or lower the signal
Method in brief: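 Read-out is androstenedione secreted into medium, measured by tandem mass spectrometry after liquid-liquid extraction. Cells were H295R, dosed for 48 h per modified OECD 456; activity fitted in both directions relative to DMSO.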

[11] = target: Estrogen receptor (Homo sapiens) (UniProt P03372); experiment: OT_ERa_GFPERaERE_0480: Odyssey Thera (OT) 8-hour HeLa Transcription Induction Assay for Estrogen Receptor (AID 2283381; active = hit-call score of the fitted dose curve at least 0.9, where 1 is the maximum; inactive = score below 0.9)
Estrogen receptor (Homo sapiens), sequence (P03372 whole entry, looked up): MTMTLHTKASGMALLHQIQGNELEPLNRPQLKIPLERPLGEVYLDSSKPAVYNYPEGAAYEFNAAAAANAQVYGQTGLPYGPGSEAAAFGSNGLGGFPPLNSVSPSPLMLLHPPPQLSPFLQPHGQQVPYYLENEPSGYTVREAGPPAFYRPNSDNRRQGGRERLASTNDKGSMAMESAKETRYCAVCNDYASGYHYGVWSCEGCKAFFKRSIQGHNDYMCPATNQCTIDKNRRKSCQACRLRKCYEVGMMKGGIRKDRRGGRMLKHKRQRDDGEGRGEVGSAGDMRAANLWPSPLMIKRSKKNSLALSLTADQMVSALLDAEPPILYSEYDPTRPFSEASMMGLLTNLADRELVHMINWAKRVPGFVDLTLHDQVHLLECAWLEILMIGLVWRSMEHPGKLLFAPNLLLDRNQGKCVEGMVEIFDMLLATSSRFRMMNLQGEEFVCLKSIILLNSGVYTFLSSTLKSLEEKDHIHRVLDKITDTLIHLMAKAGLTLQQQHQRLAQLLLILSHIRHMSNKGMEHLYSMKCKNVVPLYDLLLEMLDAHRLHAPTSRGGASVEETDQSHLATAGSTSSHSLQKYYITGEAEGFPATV
Method in brief: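 HeLa cells expressing GFP reporter under estrogen response element, imaged 8 h after dosing. GFP induction quantified by high-content fluorescence microscopy image analysis; gain of signal fitted versus DMSO.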

[12] = target: Estrogen receptor (Homo sapiens) (UniProt P03372); experiment: OT_ERa_GFPERaERE_0120: Odyssey Thera (OT) 2-hour HeLa Transcription Induction Assay for Estrogen Receptor (AID 2283382)
Method in brief: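 HeLa cells were dosed for 2 h, then GFP reporter induction was quantified by fluorescence microscopy with high-content image analysis. Gain of signal fitted against DMSO baseline.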

[13] = target: Agonist Androgen Response Element (ARE), AR (gene 367) (UniProt P10275); experiment: OT_AR_ARELUC_AG_1440: Odyssey Thera (OT) 24-hour CHO-K1 Luciferase Assay for Agonist Androgen Response Element (ARE) (AID 2283379)
Agonist Androgen Response Element (ARE), AR (gene 367), sequence (P10275 whole entry, looked up): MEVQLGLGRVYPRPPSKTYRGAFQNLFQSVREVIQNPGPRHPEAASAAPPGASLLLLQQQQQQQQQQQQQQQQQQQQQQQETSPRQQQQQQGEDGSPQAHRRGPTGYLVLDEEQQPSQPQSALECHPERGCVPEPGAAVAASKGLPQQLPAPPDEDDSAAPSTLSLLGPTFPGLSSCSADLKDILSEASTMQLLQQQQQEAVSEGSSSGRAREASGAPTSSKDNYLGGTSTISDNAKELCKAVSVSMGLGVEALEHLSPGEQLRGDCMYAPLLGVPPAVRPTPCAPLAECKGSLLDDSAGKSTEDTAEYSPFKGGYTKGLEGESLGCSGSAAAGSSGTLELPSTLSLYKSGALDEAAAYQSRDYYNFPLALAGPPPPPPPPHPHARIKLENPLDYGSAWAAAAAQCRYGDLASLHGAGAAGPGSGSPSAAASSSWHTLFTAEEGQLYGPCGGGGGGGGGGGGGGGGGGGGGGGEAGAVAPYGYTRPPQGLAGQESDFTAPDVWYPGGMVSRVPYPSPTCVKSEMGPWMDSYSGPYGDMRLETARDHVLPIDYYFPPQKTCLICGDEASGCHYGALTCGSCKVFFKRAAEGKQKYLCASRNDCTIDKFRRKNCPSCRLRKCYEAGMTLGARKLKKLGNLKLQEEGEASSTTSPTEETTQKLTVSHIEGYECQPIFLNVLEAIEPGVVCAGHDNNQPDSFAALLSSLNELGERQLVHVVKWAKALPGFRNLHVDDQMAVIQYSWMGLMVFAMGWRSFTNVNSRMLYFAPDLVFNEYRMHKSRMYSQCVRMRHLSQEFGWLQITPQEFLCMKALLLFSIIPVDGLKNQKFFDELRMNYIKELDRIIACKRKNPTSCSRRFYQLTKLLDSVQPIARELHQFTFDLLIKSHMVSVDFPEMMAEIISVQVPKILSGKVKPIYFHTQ
Method in brief: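 Agonist mode, 24 h exposure in CHO-K1 ARE-luciferase cells; values reflect luminescence induction over vehicle.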

[14] = target: Norway rat Vesicular Monoamine Transporter (VMAT2), neurotransmitter transporter, Slc18a2 (gene 25549) (UniProt Q01827); experiment: NVS_TR_rVMAT2: NovaScreen (NVS) Transporter Assay for Norway rat Vesicular Monoamine Transporter (VMAT2), neurotransmitter transporter (AID 2283376);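 note: actives lower the bound radioligand signal below the DMSO level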
Norway rat Vesicular Monoamine Transporter (VMAT2), neurotransmitter transporter, Slc18a2 (gene 25549), sequence (Q01827 whole entry, looked up): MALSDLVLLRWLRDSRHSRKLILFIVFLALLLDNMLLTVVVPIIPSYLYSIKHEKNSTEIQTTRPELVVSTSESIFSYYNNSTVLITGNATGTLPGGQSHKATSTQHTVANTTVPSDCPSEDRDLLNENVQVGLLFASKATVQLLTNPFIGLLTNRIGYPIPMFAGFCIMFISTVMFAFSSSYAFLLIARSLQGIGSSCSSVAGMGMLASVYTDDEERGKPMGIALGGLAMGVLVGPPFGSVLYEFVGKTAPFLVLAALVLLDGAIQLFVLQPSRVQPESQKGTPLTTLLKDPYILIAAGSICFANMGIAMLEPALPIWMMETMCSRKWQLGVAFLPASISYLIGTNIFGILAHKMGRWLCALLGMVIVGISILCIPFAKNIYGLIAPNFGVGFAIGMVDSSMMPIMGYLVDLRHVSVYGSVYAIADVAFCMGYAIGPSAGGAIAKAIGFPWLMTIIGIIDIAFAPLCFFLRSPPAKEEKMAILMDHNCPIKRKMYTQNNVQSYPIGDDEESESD
Method in brief: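 Tissue: rat forebrain extract. Format: competitive radioligand binding, cell-free. Timepoint: 1 h. Readout: filter radiodetection/scintillation. Screen: 25 uM in duplicate, then concentration series for actives. Baseline: DMSO.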

[15] = CEETOX_H295R_ESTRADIOL: CeeTox H295R High-throughput Steroidogenesis Assay for Estradiol (AID 2283440; active = hit-call score of the fitted dose curve at least 0.9, where 1 is the maximum; inactive = score below 0.9;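 note: estradiol secreted into medium quantified by LC-MS/MS after dansyl derivatisation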); conditions: actives raise or lower the signal
Method in brief: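 H295R adrenocortical cells were prestimulated with 10 uM forskolin for 48 h, then exposed to test chemical in 0.1% DMSO for 48 h. Medium estradiol was extracted with MTBE, dansyl-derivatized and quantified by HPLC-MS/MS; bidirectional fit versus DMSO.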

[16] = CEETOX_H295R_ESTRONE: CeeTox H295R High-throughput Steroidogenesis Assay for Estrone (AID 2283441; active = hit-call score of the fitted dose curve at least 0.9, where 1 is the maximum; inactive = score below 0.9;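 note: human adrenal H295R cells prestimulated with forskolin for two days; estrone secreted into medium measured by LC-MS/MS after dansyl derivatization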); conditions: actives raise or lower the signal
Method in brief: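 H295R cells prestimulated 48 h with 10 uM forskolin, then exposed 48 h to chemicals in 0.1% DMSO final; estrone in medium extracted with MTBE, dansyl-derivatized, quantified by HPLC-MS/MS; bidirectional fitting versus DMSO, viability by MTT.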

[17] = target: rat Serotonin Transporter (SERT), Slc6a4 (gene 25553) (UniProt P31652); experiment: NVS_TR_rSERT: NovaScreen (NVS) Transporter Assay for rat Serotonin Transporter (SERT) (AID 2283375)
Method in brief: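 Rat forebrain membranes were incubated with test chemical for 1 hour; radioligand binding to SERT was measured by filter-based scintillation counting. Primary screen ran in duplicate at 25 uM, with actives followed up in concentration series; DMSO served as negative control.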

[18] = CEETOX_H295R_CORTISOL: CeeTox H295R High-throughput Steroidogenesis Assay for Cortisol (AID 2283438; active = hit-call score of the fitted dose curve at least 0.9, where 1 is the maximum; inactive = score below 0.9;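 note: cortisol secreted into medium quantified by LC-MS/MS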); conditions: actives raise or lower the signal
Method in brief: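 Forskolin-primed H295R cells (10 uM, 48 h) treated 48 h with test chemical in 0.1% DMSO. Cortisol in medium quantified by MTBE extraction and HPLC-MS/MS; bidirectional fit vs DMSO, MTT viability in same wells.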

[19] = CEETOX_H295R_DOC: CeeTox H295R High-throughput Steroidogenesis Assay for DOC (AID 2283439; active = hit-call score of the fitted dose curve at least 0.9, where 1 is the maximum; inactive = score below 0.9); conditions: actives raise or lower the signal
Method in brief: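 H295R cells prestimulated 48 h with 10 uM forskolin, then exposed 48 h to test chemical (0.1% DMSO final). Medium 11-deoxycorticosterone measured by HPLC-MS/MS after MTBE extraction; bidirectional fit vs DMSO, viability checked by MTT in same wells.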

[20] = target: human Norepinephrine Transporter (NET), SLC6A2 (gene 6530) (UniProt P23975); experiment: NVS_TR_hNET: NovaScreen (NVS) Transporter Assay for human Norepinephrine Transporter (NET) (AID 2283377);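 note: cell-free membrane protein extracted from CHO cells expressing human NET; displacement of radioligand from human NET seen as loss of scintillation signal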
human Norepinephrine Transporter (NET), SLC6A2 (gene 6530), sequence (P23975 whole entry, looked up): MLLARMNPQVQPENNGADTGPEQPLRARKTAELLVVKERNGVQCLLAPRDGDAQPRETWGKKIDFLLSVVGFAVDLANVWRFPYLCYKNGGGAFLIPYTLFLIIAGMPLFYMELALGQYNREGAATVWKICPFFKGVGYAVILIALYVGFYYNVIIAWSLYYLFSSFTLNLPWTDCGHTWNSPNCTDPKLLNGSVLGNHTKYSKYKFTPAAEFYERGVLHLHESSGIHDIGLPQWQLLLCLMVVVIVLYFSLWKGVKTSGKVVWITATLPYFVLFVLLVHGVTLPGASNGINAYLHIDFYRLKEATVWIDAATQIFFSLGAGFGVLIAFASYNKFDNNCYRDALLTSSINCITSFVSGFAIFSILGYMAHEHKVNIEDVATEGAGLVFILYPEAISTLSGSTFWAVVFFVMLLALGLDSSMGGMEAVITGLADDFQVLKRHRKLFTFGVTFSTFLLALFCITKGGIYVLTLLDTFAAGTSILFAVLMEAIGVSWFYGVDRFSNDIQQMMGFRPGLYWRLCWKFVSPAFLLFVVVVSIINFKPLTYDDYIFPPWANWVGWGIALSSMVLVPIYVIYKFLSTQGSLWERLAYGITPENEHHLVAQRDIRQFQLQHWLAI
Method in brief: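 Scintillation counts of filter-retained radioligand served as the readout, taken 1 h post-dosing in a cell-free CHO-derived system. Test chemicals ran first at 25 uM in duplicate; confirmed hits were retested across concentrations.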

Measured: AC50

CC(COc1ccc(Oc2ccccc2)cc1)Oc1ccccn1 (stereo not drawn)
inactive: [1] | [4] | [5] | [6] | [7] | [8] | [9] | [10]
active: [2] 43 µM | [3] 7.29 µM | [4] 63.2 µM

CCCCOC(=O)[C@@H](C)Oc1ccc(Oc2ccc(C#N)cc2F)cc1
inactive: [1] | [11] | [12] | [4] | [5] | [6] | [7]
active: [4] 13.5 µM

C[N+]1(C)CCCCC1
inactive: [13] | [1] | [4] | [5] | [6] | [7]

CCCCSP(=O)(SCCCC)SCCCC
inactive: [1] | [3] | [4] | [5] | [6] | [7]
active: [2] 36.9 µM | [4] 68.9 µM

CSc1nc(NC(C)C)nc(NC(C)C)n1
active: [16] 2.54 µM
not listed: [2] | [3] | [10] | [13] | [17] | [18] | [19] | [20]
inactive: all other assays above

COc1cccc(C(=O)NN(C(=O)c2cc(C)cc(C)c2)C(C)(C)C)c1C
active: [2] 14.7 µM | [3] 27 µM
inactive: [1] | [4] | [5] | [6] | [7] | [8]

COc1ccc(C(=CC(=O)N2CCOCC2)c2ccc(Cl)cc2)cc1OC
active: [2] 31.5 µM | [3] 76.3 µM | [18] 35.2 µM
not listed: [11] | [12] | [13] | [14] | [15] | [16] | [20]
inactive: all other assays above

CCc1cccc(CC)c1N(COC)C(=O)CCl
inactive: [1] | [11] | [12] | [2] | [3] | [4] | [6] | [7]
active: [5] 0.714 µM

CCCOc1nn(C(=O)NS(=O)(=O)c2ccccc2C(=O)OC)c(=O)n1C
inactive: [13] | [4] | [5] | [6] | [7]

CCC(CC)Nc1c([N+](=O)[O-])cc(C)c(C)c1[N+](=O)[O-]
inactive: [4] | [5] | [6] | [7]
active: [1] 13.5 µM | [2] 43.3 µM | [3] 71.7 µM | [5] 82.1 µM

CCOC(=O)CC(SP(=O)(OC)OC)C(=O)OCC (stereo not drawn)
inactive: [1] | [2] | [3] | [4] | [5] | [6] | [7]

Cc1ccn2nc(S(=O)(=O)Nc3c(F)cccc3F)nc2n1
inactive: [1] | [2] | [3] | [4] | [5] | [6] | [7]

C[Si](Cn1cncn1)(c1ccc(F)cc1)c1ccc(F)cc1
inactive: [1] | [3] | [4] | [5] | [6] | [7] | [8] | [9]
active: [14] 14.1 µM | [20] 2.86 µM | [2] 13 µM

Cc1nn(-c2cc(NS(C)(=O)=O)c(Cl)cc2Cl)c(=O)n1C(F)F
inactive: [13] | [1] | [5] | [6] | [7]

CCOC(=O)COc1cc(-c2nn(C)c(OC(F)F)c2Cl)c(F)cc1Cl
inactive: [13] | [4] | [5] | [6] | [7] | [8] | [9] | [10] | [18] | [19]
